Screening data: PubChem BioAssay, National Center for Advancing Translational Sciences (NCATS)
In the library only some 21% were active in any assay of this set; here they are far more common.
NS1 inh: inhibitors of influenza NS1 protein function | 270,000 compounds, 0.4% hits | AID 2326 | Potency, µM (doses to about 46.1 µM), inactives show top-dose activity, positive = more growth; calls by dose curve; also: potency is read from the fitted curve at half-maximal effect; actives are rising curves; nearly all actives have a fitted effect of over 50% in size
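OD600 was taken as the measure of yeast growth restored by compound in an NS1-expressing S. cerevisiae strain. Cells had been washed out of glucose medium and diluted 1:100 into galactose -URA medium, pH 6.0.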
Cycloheximide cs: affects cycloheximide protein synthesis inhibition readout, counter-screen. cell reporter, cycloheximide protein synthesis inhibition counterscreen. max response, %. 300,000 compounds, 12% hits. AID 2314; in the data active = max response mostly above about 13%, no sharp cut-off; inactive = mostly below about 14%; also: read at 38.3 µM for the half of the compounds with a filed dose; 0% is about no effect
Pf growth 48h: inhibits P. falciparum growth in the first generation, 48 h | P. falciparum luciferase growth in erythrocytes, 48 h | Potency, µM (highest dose often 28.7 µM), for inactives: at the highest dose activity change, negative = inhibition, hits mostly inhibitors | 310,000 compounds, 5.9% hits | AID 504832; also: potency is read from the fitted curve at half-maximal effect; % is scaled to controls: 0 for no effect and ±100 for the full control effect
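Compounds are pin-transferred into medium, infected erythrocytes (2% hematocrit, 0.1% parasitemia final) are added, and plates sit one parasite generation at 37 C in 5% CO2. Detection reagent is then added and luminescence measured.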
Shiga toxin inh: inhibitors of Shiga toxin in Vero cells | inhibition, % at 38.7 µM | Vero cells, Shiga toxin protein synthesis inhibition reporter | 290,000 compounds, 9.2% hits; in the data active = inhibition mostly above about 28%, no sharp cut-off; inactive = mostly below about 43%; also: 0% is about no effect
SARS PLP yeast: inhibitors of SARS-CoV papain-like protease in yeast; 330,000 compounds, 0.19% hits; S. cerevisiae expressing SARS-CoV PLpro, growth rescue; Potency, µM (highest dose often 32.9 µM), for inactives: top-dose activity, positive = growth rescue, actives largely listed as activators; calls by dose curve; also: potency is read from the fitted curve at half-maximal effect; 0% is about no effect; nearly all actives have a fitted effect of over 55% in size
Pf growth 96h: P. falciparum growth inhibition at 96 hour, primary screen for plastid delayed-death inhibitors; P. falciparum luciferase reporter growth, 96 h; Potency, µM (highest dose often 28.7 µM), inactives show top-dose activity change, negative = inhibition, most hits filed as inhibitors; 320,000 compounds, 6.9% hits; AID 504834; also: potency is read from the fitted curve at half-maximal effect; % is scaled to controls: 0 for no effect and ±100 for the full control effect
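Compounds incubated with erythrocytes infected by luciferase-expressing P. falciparum (2% hematocrit, 0.05% parasitemia final) for 96 hours, 37 C in 5% CO2. Growth inhibition scored as decreased luciferase luminescence.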
Active calls of the source: *; ? = inconclusive; · = not tested or not shown. Unless noted, calls follow the shape of the dose curve; as a rule, active = well fitted inhibition curve with a large enough effect; inconclusive = small, poorly fitted or top-dose-only effect, or another doubt; inactive = no such curve, though single readings can be large or run the other way.

SMILES | NS1 inh | Cycloheximide cs | Pf growth 48h | Shiga toxin inh | SARS PLP yeast | Pf growth 96h
COc1ccc(-c2nnc(N(C)C(=O)c3ccno3)s2)cc1 | -0.5% | 26.0* | 109.0% | 60.2* | -35.7% | ?
CC1Cc2ccccc2N1C(=O)c1ccnc(C(C)(C)C)c1 (stereo not drawn) | -49.6% | 4.8 | 11.7µM* | -10.9 | 6.7% | 29.7%
O=C1CS/C(=N/N=C/c2cccs2)N1Cc1ccc(F)cc1 | -8.4% | 16.7 | ? | 15.9 | 1.1% | 24.6%
CN(C)C(=O)CCc1ccc2c3c([nH]c2c1)[C@]1(CCc2ccccc2)[C@@H](C(=O)N2CCCCC2)C[C@H](CC(=O)NCCCn2ccnc2)C(=O)N1CC3 | · | · | · | · | -21.6% | ·
COc1ccc2c(c1OC)C(=O)OC2C1c2cc3c(cc2CCN1C)OCO3 (stereo not drawn) | -6.2% | 0.6 | 12.7% | -4.8 | 0.4% | 11.7µM*
c1ccc(-n2cnnc2SCc2cn3ccccc3n2)cc1 | -5.5% | -1.0 | 36.8% | 25.4 | ? | ?
CCSc1nnc(-c2ccc(Cl)cc2)c2ccccc12 | 0.7% | -3.8 | ? | -15.9 | 0.1% | 0.0928µM*
Cc1cccc(C(=O)Nc2ccc(C(=O)/C=C/c3cccnc3)cc2)c1 | -26.2% | 23.7* | -13.5% | -3.5 | 3.7% | 3.6%
O=C(CSc1nccn1Cc1ccco1)Nc1ccccc1F | 4.1% | 29.9* | 32.5% | 18.3 | 9.6% | 52.6%
COc1ccc(S(=O)(=O)Nc2ccccc2OC)cc1NC(=O)c1cc2ccccc2oc1=O | 18.0% | 38.4* | 16.9% | 148.0* | 22.5% | -9.9%
CCN1C(=O)C(=Cc2ccc(C)s2)C(=O)N(CC)C1=S | 23.0% | 21.1 | 103.2% | 44.4* | 4.1% | 108.2%
Fc1ccc(N/N=C(/c2ccccc2)c2ccccn2)cc1 | 2.2% | 30.4* | ? | 13.0 | ? | 5.22µM*
O=C(NC1CCCCCC1)c1ccc2nc3cc(Cl)ccc3c(=O)n2c1 | · | 1.1 | 4.3% | -5.0 | -2.4% | 168.2%
O=C(O)c1ccccc1NC(=O)c1cc2ccccc2oc1=O | -0.2% | -2.5 | 16.8% | -3.2 | -2.0% | ?
COc1cc(CNCc2cccnc2)ccc1OCc1ccccc1 | · | 36.4* | 65.2% | 75.8* | -2.4% | 66.6%
Cc1nc(S(=O)(=O)Nc2ccccc2C(=O)NCC2CC2)cn1C | 0.6% | -2.3 | 3.29µM* | -6.3 | 2.1% | 27.7%
COc1cccc(NC(=O)c2ccccc2-c2nc(-c3cccc(C)c3)no2)c1 | 10.0% | 12.5 | ? | 25.9 | -16.3% | ·
CC(C)(C)OC(=O)NCc1ccc(CNC(=O)c2[nH]cnc2C(=O)N[C@@H](Cc2ccccc2)C(=O)OCc2ccccc2)cc1 | ? | -1.8 | ? | -0.6 | 1.4% | 3.29µM*
c1ccc(-n2cnnc2SCc2cn3ccsc3n2)cc1 | 0.1% | -1.7 | 40.9% | -1.0 | 14.2% | 41.8%
COc1cc(-c2nnc(SCc3cccnc3)n2C)cc(OC)c1O | -0.6% | -2.2 | 0.0% | -7.8 | 10.1% | ?
C[C@@H]1NC(=O)N(CCCn2ccnc2)C1=O | 6.1% | -2.3 | 23.7% | -6.7 | 1.9% | 12.3%
CC(NC(N)=O)C(=O)OCC(=O)c1ccc(-c2ccccc2)cc1 (stereo not drawn) | · | 36.1* | 11.0% | 43.1* | -1.4% | 41.7%
CCOc1ccc(-n2c(N)c(C(=O)NCc3ccco3)c3nc4ccccc4nc32)cc1 | 7.7% | -3.1 | · | -2.5 | -1.7% | -60.5%
CC(C)NC(=O)N(C)C[C@H]1Oc2c(NS(=O)(=O)c3ccccc3)cccc2C(=O)N([C@H](C)CO)C[C@@H]1C | · | · | · | · | -10.4% | ·
CCOc1ccc(CCNC(=O)C2(c3ccccc3)CC2)cc1OCC | 0.1% | 0.4 | 1.4% | -7.3 | 1.6% | ?
SMILES | NS1 inh | Cycloheximide cs | Pf growth 48h | Shiga toxin inh | SARS PLP yeast | Pf growth 96h
CC(C)CCN(C(=O)c1cc(=O)[nH]c2ccccc12)c1c(N)n(Cc2ccccc2)c(=O)[nH]c1=O | · | · | ? | · | 1.2% | -53.9%
CCN(Cc1ccncc1)C(=O)c1cc(COc2c(C)cccc2C)on1 | -38.6% | 10.6* | ? | 41.4* | -12.4% | -5.2%
O=C(NC1CCCCC1)c1cc(-c2cccs2)on1 | -5.0% | 49.5* | 191.9% | 117.0* | 16.8% | ?
CCN(CC)CCCCCC(=O)Nc1ccccc1C(=O)Nc1ccccc1 | -1.4% | 0.4 | 10.1% | -4.0 | 0.5% | 10.4µM*
CC(C)(C)c1ccc(OCc2ccc(C(=O)N/N=C/c3ccc(O)c(O)c3)cc2)cc1 | · | 17.8* | ? | 63.9* | 27.8% | ?
COCCn1c(=S)[nH]c2cc(C(=O)N3CC(C)CC(C)C3)ccc2c1=O (stereo not drawn) | 17.4% | -3.1 | 5.7% | 0.6 | 0.4% | -15.5%
O=C(CSc1n[nH]c(-c2cccs2)n1)NCCc1ccccc1 | · | · | 14.7% | · | 2.5% | -13.6%
Cc1cc(Cl)cc2sc(NC(=O)c3ccco3)nc12 | -12.8% | 51.4* | 136.5% | 50.1* | -1.8% | 421.5%
COc1ccc(OC)c(NC(=O)c2cc3oc4ccccc4c3cc2O)c1 | 4.5% | -2.6 | 4.15µM* | -8.0 | 0.4% | ?
COc1ccc(CNC(=O)CCS(=O)(=O)c2ccc3c(c2)NC(=O)CS3)cc1 | 11.4% | -3.5 | 18.4% | -3.8 | 2.3% | 14.7µM*
C=CCn1c(NCc2ccc(OC)cc2)nc2ccccc21 | -13.1% | 18.5* | 14.9% | 39.9* | -2.3% | ?
COC1(OC)N=C(NC(=O)Nc2ccccc2)C2(C#N)C(c3ccccc3)C12C#N (stereo not drawn) | -30.7% | 0.5 | ? | -4.1 | 0.6% | ·
O=C(CCC1CCCN(C(=O)CCN2CCCCC2=O)C1)NCc1ccccc1F (stereo not drawn) | -1.9% | 13.7* | 29.0% | -10.6 | 1.2% | 21.4%
CCOC(=O)C1(Cc2cccc(Cl)c2)CCCN(C(=O)c2ccc(C)nc2)C1 (stereo not drawn) | -1.4% | -1.6 | -14.4% | -4.3 | -1.5% | 14.7µM*
Cc1ccc(C2=NN(C(=O)CCl)C(c3ccco3)C2)o1 (stereo not drawn) | -3.8% | 14.0 | 10.4µM* | 25.6 | 3.2% | 6.57µM*
COc1ccc(/C=N/NC(=O)CCc2c(C)n[nH]c2C)cc1O | 15.0% | 1.8 | · | 19.9 | 4.1% | -17.3%
CC(=O)Nc1cccc(NC(=O)C(=O)NCC(c2ccco2)N2CCc3ccccc3C2)c1 (stereo not drawn) | · | · | 11.7µM* | · | 3.1% | ?
C/C(=N/NC(=O)NC12CC3CC(CC(C3)C1)C2)c1ccccc1 | -0.3% | -2.0 | ? | 28.8 | 3.2% | 0.738µM*
Cc1cc(Cl)ccc1N(CC(=O)NCCSCc1ccco1)S(C)(=O)=O | 0.5% | 9.3 | 3.3% | 20.1 | 1.1% | 11.8%
